Experimental data: the supplement of paper PMC10338343
± gives the standard deviation.

Tested on: MILI (PIWIL2) piRISC loaded with piRNA #1 (26 nt)
Test: pre-steady-state target cleavage rate (min^-1); guide: piRNA #1 5'p-UGAGGUAGUAGGUUGUAUAGUAUCCA; MIWI and MILI are mouse PIWI proteins and EfPiwi is from a freshwater sponge; tags in brackets are library labels; higher = faster piRNA-guided slicing of the target
Details: auxiliary factor: 500 nM mouse GTSF1
How it was run: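 A transcribed, DNA-blocked target RNA library […] was incubated at 33 °C for 0–8 or 0–960 min with 1 nM active affinity-purified piRISC carrying one synthetic guide, in HEPES–potassium acetate buffer with or without 500 nM GTSF1 partner protein. Uncleaved targets were then sequenced and normalised to depth and to weakly complementary targets. Data from three trials were pooled, with k3 capped at 0.0001 min^-1, and a burst-and-steady-state fit yielded the pre-steady-state cleavage rate.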
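Note: 1 nM active piRISC with 0.1 nM target library at 33 °C single turnover.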

Sequence	pre-steady-state target cleavage rate
GGAGACCUAACUAUACAACCUACCUACCUCA	0.0837 ± 0.018
GGAGACCAUUCUAUACAUCCUACUACCUCA	0.235 ± 0.019
GGAGACCUAUCAAUACUACCUACUACCUCA	0.0216 ± 0.0056
GGAGACCUUACUAUACUACCUAGUACCUCA	0.035 ± 0.0072
GGAGACCUAUGUAUACAACCUACUUGCUCA	0.0104 ± 0.0037
GGAGACCUUAGUAUACAAGCUACUACCUCA	0.174 ± 0.012
GGAGUGGAUAGUAUUCAACCUACUACCUCA	0.106 ± 0.011
GGAGACCUUACUAUACAAGCUUCUACCUCA	0.036 ± 0.0065
GGAGACCUAUGAUUACAACCGUACUACCUCA	0.00334 ± 0.0031
GGAGACCUAACAAUACAACCUAGUACCUCA	0.00888 ± 0.0052
GGAGACCUAUGUAUACAAGCAACUACCUCA	0.0055 ± 0.0022
GGAGACCUAACUAUACAAGCUACAACCUCA	0.182 ± 0.026
GGAGACCUAACUAUACAACCUAGCUACCUCA	0.0209 ± 0.008
GGAGACCUAUGAUUUCAACCUACAACCUCA	0.00341 ± 0.0021
GGAGACCUAUGUAUACAUCGUACUACCUCA	0.00791 ± 0.003
GGAGACCUAUGUAUACAACCUACUACCUA	0.044 ± 0.0064
GGAGACCUUCUAUACAACCUACUACCUCA	0.0879 ± 0.016
GGAGACCUAUGUAUACAAGCUAGUACCUCA	0.0538 ± 0.0098
GGAGACCUAUGAUUUCAUCCUACUACCUCA	0.0038 ± 0.0025
GGAGACCUAUGAUAUCAAGCUACUACCACA	0.00606 ± 0.0028

Sequence	pre-steady-state target cleavage rate
GGAGACCUAUCUAUAGAACCUACUACGUCA	0.0269 ± 0.0089
GGAGACCAUACUAUAAACCUACUACCUCA	0.0199 ± 0.0046
GGAGACCUUACAAUACAACCUACUUCCUCA	0.0632 ± 0.014
GGAGACGAUACUAUAGUUCCUACUACCUCA	0.161 ± 0.012
GGAGAGGAUUCUAUACAACCUACUACCACA	0.113 ± 0.011
GGAGACCUAUGAUAUGUGCCUACUACCUCA	< 0.0001
GGAGACCAUACUAUACAACCUAGCUACCUCA	0.0804 ± 0.012
GGAGUGGAUACAAAACAACCUACUACCUCA	0.12 ± 0.0086
GGAGAGGAUACUAUACAACGUACUACGUCA	0.0115 ± 0.0029
GGAGACCAUACUUUACAACGUACUACCUCA	0.0198 ± 0.0034
GGAGACCUAACUAUACAAUCUACUACCUCA	0.0713 ± 0.012
GGAGACCUAUGAUAUGUUCCUACUUCCUCA	< 0.0001
GGAGAGGAAUGUAUACAACCUACUACCUCA	0.0539 ± 0.0062
GGAGUGGAUACUAUACAACGUACUACGUCA	0.0108 ± 0.0027
GGAGACCUAUGUAUACAACCUAACUACCUCA	0.00595 ± 0.0023
GGAGUGGAUACUAUAAAACCUACUACCUCA	0.161 ± 0.0081
GGAGACCUUACUAUACAACCAUACUACCUCA	0.0055 ± 0.0037
GGAGACCUAUGUAUUCAACCUACUACCUCA	0.0588 ± 0.0091
GGAGACCUAUGUAUACUAGCUACUACCUCA	0.0336 ± 0.0059
GGAGUGGAUUCUAUACAUCCUACUACCUCA	0.299 ± 0.013
